Laboratory results reported in PubChem BioAssay (NCATS).
The source made the active and inactive calls. Entries that show only a call come without a potency. Calls come from the whole dose curve; as a rule, active = well fitted activation curve with a large enough effect; inconclusive = small, poorly fitted or top-dose-only effect; inactive = flat fitted curve, though single readings scatter.

test: Cellular Toxicity (caspase-3) SK-N-SH (AID 661); conditions: SK-N-SH caspase-3 activation, qHTS; caspase-3 activation: at 91.7 µM (top of the series), DMSO as zero, staurosporine as full
Excerpt: NIH Chemical Genomics Center [NCGC]
NIH Molecular Libraries Screening Centers Network [MLSCN]
National Institutes of Environmental Health Sciences [NIEHS]
National Toxicology Program [NTP]
We have developed a 1536-well cell-based assay for quantitative high throughput screening (qHTS) against a number of cell lines to determine in vitro caspase 3/7 activity of small molecules. This particular assay uses the SK-N-SH cell line which is derived from human neuroblastoma.
NCGC Assay Protocol Summary:
The Caspase-Glo 3/7 assay (Promega) is a homogeneous method to measure caspase-3 and caspase-7 activities in cultured cells. The quantitation of caspase 3/7 activity is based on the cleavage of a peptide-aminoluciferin substrate. After caspase cleaves the substrate the free aminoluciferin is liberated and serves as the substrate of luciferase, which generates the light. The luminescent signal is proportional to amount of caspase 3/7 activity present.
Using the Caspase-Glo 3/7 assay, the amount of caspase 3/7 activity was measured in the SK-N-SH cell line with complete culture medium following compound treatment for 16 hours. The assay was performed in opaque white 1536-well plates. In the screen, tamoxifen and staurosporine were used as positive controls. Library compounds were measured for their ability to cause the activation of caspase 3/7 in the cell line, as reflected by an increase in luminescence signal, in a concentration-dependent manner. Data were normalized to the controls for basal activity (DMSO only) and 100% stimulation (10 uM staurosporine). AC50 values were determined from concentration-response data modeled with the standard Hill equation.
qHTS protocol for caspase 3/7 assay in SK-N-SH cells
[Step] [Parameter] [Value] [Description]
1. Reagent; 5 uL; 1500 SK-N-SH cells/well
2. Time; 5 hr; 37 °C incubation
4. Controls; 23 nL; Tamoxifen 0.23 uM to 100 uM & staurosporine 1.4 pM to 100 uM
5. Time; 16 hr; 37 °C incubation
6. Reagent; 5 uL; Caspase-Glo 3/7 reagent
7. Time; 1 hr; Room Temperature
8. Detection; Luminescence; Viewlux plate reader
Keywords: caspase 3/7, apoptosis, SK-N-SH cell line, luminescence, NTPHTS, NTPHTS_NCGC, NIEHS, EPA, DSSTox, MLSMR, MLSCN, NIH Roadmap, qHTS, NCGC
Potency is the fitted concentration of half-maximal effect.

Structure (SMILES) | Potency | caspase-3 activation
OCl | inactive | 
C=C1C(CCl)(CCl)C2(Cl)C(Cl)C(Cl)C1(Cl)C2(Cl)Cl (stereo unspecified) |  | 90.5% (active)
Cc1ncc[nH]1 | inactive | 
Oc1cccc(O)c1O | inactive | 
Nc1ncnc2c1ncn2[C@H]1CC[C@@H](CO)O1 | inactive | 
O.O.O.O.O.O.O.O=S(=O)([O-])[O-].[Co+2] | inactive | 
CO/N=C(/C(=O)N[C@@H]1C(=O)N2C(C(=O)O)=C(COC(N)=O)CS[C@H]12)c1ccco1 | inactive | 
CC(C)O | inactive | 
COC(=O)c1ccccc1O | inactive | 
Oc1ccc(/C=C/c2cc(O)cc(O)c2)cc1 | inactive | 
OC[C@H]1O[C@@H]2O[C@H]3[C@H](O)[C@@H](O)[C@@H](O[C@H]4[C@H](O)[C@@H](O)[C@@H](O[C@H]5[C@H](O)[C@@H](O)[C@@H](O[C@H]6[C@H](O)[C@@H](O)[C@@H](O[C@H]7[C@H](O)[C@@H](O)[C@@H](O[C@H]1[C@H](O)[C@H]2O)O[C@@H]7CO)O[C@@H]6CO)O[C@@H]5CO)O[C@@H]4CO)O[C@@H]3CO | inactive | 
Cc1ccc(S(=O)(=O)O)cc1C | inactive | 
OB(O)O | inactive | 
ClC(Cl)Cl | inactive | 
CC1=CCC2CC1C2(C)C (stereo unspecified) | inactive | 
C/C=C/C=C/C(=O)O | inactive | 
CC/C=C\C/C=C\C/C=C\CCCCCCCC(=O)O | inactive | 
OCc1ccccc1 | inactive | 

Structure (SMILES) | Potency | caspase-3 activation
OCC(O)CO | inactive | 
C[C@H](CCC(=O)O)[C@H]1CC[C@H]2[C@@H]3CC[C@@H]4C[C@H](O)CC[C@]4(C)[C@H]3C[C@H](O)[C@]12C | inactive | 
CCOC(C)OCC | inactive | 
NC(N)=O | inactive | 
C[C@H]1O[C@@H](O[C@H]2[C@@H](O)C[C@H](O[C@H]3[C@@H](O)C[C@H](O[C@H]4CC[C@@]5(C)[C@H](CC[C@@H]6[C@@H]5C[C@@H](O)[C@]5(C)[C@@H](C7=CC(=O)OC7)CC[C@]65O)C4)O[C@@H]3C)O[C@@H]2C)C[C@H](O)[C@@H]1O | inactive | 
Nc1nccs1 | inactive | 
c1ccc2ccccc2c1 | inactive | 
CC(C)(C)CC(C)(C)c1ccc(OCCO)cc1 | inactive | 
O=c1n(CC2CO2)c(=O)n(CC2CO2)c(=O)n1CC1CO1 (stereo unspecified) | 15.8 µM (active) | 
CCCCO | inactive | 
CCCCC | inactive | 
NCCN | inactive | 
CO | inactive | 
Nc1ccc(N=Nc2ccccc2)c(N)n1 | inactive | 
CC1=CC(=O)NS(=O)(=O)O1 | inactive | 
[O-][N+](=Nc1ccccc1)c1ccccc1 | inactive | 
C[C@H](CCC(=O)O)[C@H]1CC[C@H]2[C@@H]3[C@H](O)C[C@@H]4C[C@H](O)CC[C@]4(C)[C@H]3C[C@H](O)[C@]12C | inactive | 
O=P(O)(O)O | inactive | 
